# According to PubChem BioAssay (EPA / NIEHS):
# Activity calls are given as the source filed them. Rule for the calls: active = hit-call score of the fitted dose curve at least 0.9, where 1 is the maximum; inactive = score below 0.9.
# Target: CCAAT/enhancer-binding protein beta (Homo sapiens) (UniProt P17676)
# Test: ATG_C_EBP_CIS: Attagene CIS-FACTORIAL HepG2 Assay for human CCAAT/Enhancer Binding Protein (C/EBP) beta (AID 2282927)
# Conditions: HepG2 Attagene cis-factorial transcription factor reporter; actives raise or lower the signal
# Experimental: ATG_CIS is a cell-based, multiplexed-readout assay that uses HepG2, a human liver cell line, with measurements taken at 24 hours after chemical dosing in a 24-well plate.ATG_C_EBP_CIS is one of 52 assay component(s) measured or calculated from the ATG_CIS assay. It is designed to make measurements of mRNA induction, a form of inducible reporter, as detected with fluorescence intensity signals by Reverse transcription polymerase chain reaction (RT-PCR) and Capillary electrophoresis technology.Data from the assay component ATG_C_EBP_CIS was analyzed into 1 assay endpoint. This assay endpoint, ATG_C_EBP_CIS, was analyzed with bidirectional fitting relative to DMSO as the negative control and baseline of activity. Using a type of inducible reporter, measures of mRNA for gain or loss-of-signal activity can be used to understand the reporter gene at the transcription factor-level as they relate to the gene CEBPB. Furthermore, this assay endpoint can be referred to as a primary readout, because this assay has produced multiple assay endpoints where this one serves a reporter gene function. To generalize the intended target to other relatable targets, this assay endpoint is annotated to the dna binding intended target family, where the subfamily is basic leucine zipper.
# Human liver HepG2 cells are transiently transfected with multiple reporter transcription units (MRTUs) in 6-well plates using FuGene 6 reagent (Roche; 3 ml FuGene/1 mg DNA). The MRTU constructs are regulated by a cis-regulating element (promoter). […] A major difference between the CIS and TRANS system is that in CIS activities of endogenous TFs are measured, whereas the TRANS assay evaluates changes in activities of exogenous, chimeric NR-Gal4 proteins. […] At the end of 24 hour incubation, total RNA was isolated using TriZol reagent (Invitrogen). The isolated RNA is then reverse-transcribed using oligo(dT) primer and Mo-MLV reverse transcriptase (Invitrogen) with DNAse I (Ambion) treatment for 30 min. The one-tenth of the produced cDNA was amplified by PCR using Taq DNA polymerase (Invitrogen) and two reporter sequence-specific primers. The PCR products were fluorescently labeled by primer extension with 6-arboxyfluorescein (6-FAM) 5'-labeled reporter sequence-specific primer (2 min at 95 C, 20 s at 68 C and 10 min at 72 C) and these products were digested with 5U of HpaI (New England Biolabs) for 2h at 37 C. The fragments were purified using Qiaquick PCR columns (Qiagen), analyzed on an ABI 3130xL genetic analyzer (Applied Biosystems) with peak positions identified by using a set of X-rhodamine (ROX)-labeled MapMarker1000 molecular weight standards (BioVentures). The raw capillary electrophoresis data was processed using Attagraph software (Attagene).
# Sequence of CCAAT/enhancer-binding protein beta (Homo sapiens) (P17676 whole entry, looked up): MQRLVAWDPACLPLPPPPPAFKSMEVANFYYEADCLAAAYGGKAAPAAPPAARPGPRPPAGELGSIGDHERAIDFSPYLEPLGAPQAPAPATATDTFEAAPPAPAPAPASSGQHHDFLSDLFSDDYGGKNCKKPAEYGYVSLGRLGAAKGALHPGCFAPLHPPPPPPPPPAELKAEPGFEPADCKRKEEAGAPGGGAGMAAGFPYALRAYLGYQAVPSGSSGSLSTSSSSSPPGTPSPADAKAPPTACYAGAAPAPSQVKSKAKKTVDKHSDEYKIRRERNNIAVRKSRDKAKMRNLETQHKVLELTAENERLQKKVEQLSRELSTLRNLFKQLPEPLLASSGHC
SMILES,AC50,outcome
Clc1nc(Cl)nc(Nc2ccccc2Cl)n1,75.5 µM (active),
CN/C(=N\[N+](=O)[O-])NCc1cnc(Cl)s1,,inactive
Nc1cnn(-c2ccccc2)c(=O)c1Cl,,inactive
CC(C)Oc1cccc(NC(=O)c2ccccc2C(F)(F)F)c1,5.21 µM (active),
COCC(=O)N(c1c(C)cccc1C)C(C)C(=O)OC (stereo not given),,inactive
CCN(CC)c1nc(C)cc(OP(=S)(OC)OC)n1,,inactive
CSC(=O)c1c(C(F)F)nc(C(F)(F)F)c(C(=O)SC)c1CC(C)C,,inactive
N#Cc1c(Cl)cccc1Cl,,inactive
CC(C)NC(=O)N1CC(=O)N(c2cc(Cl)cc(Cl)c2)C1=O,,inactive
O=C(O)c1c(Cl)ccc2cc(Cl)cnc12,,inactive
CC(C)=CC1C(C(=O)OCc2coc(Cc3ccccc3)c2)C1(C)C (stereo not given),,inactive
CCN(CC)C(=O)C(C)Oc1cccc2ccccc12 (stereo not given),1.2 µM (active),
CCOc1nc(C(Cl)(Cl)Cl)ns1,,inactive
CS(=O)(=O)c1cc(C(F)(F)F)ccc1C(=O)c1cnoc1C1CC1,,inactive
COP(=S)(OC)SCn1nnc2ccccc2c1=O,6.88 µM (active),
COC(=O)NC(=S)Nc1ccccc1NC(=S)NC(=O)OC,28.7 µM (active),
N#CN=C1SCCN1Cc1ccc(Cl)nc1,,inactive
OC(c1ccc(Cl)cc1)(c1ccc(Cl)cc1)C(Cl)(Cl)Cl,,inactive
C=CCOC(=O)C(C)(C)OC(=O)c1cc(-n2c(=O)cc(C(F)(F)F)n(C)c2=O)ccc1Cl,,inactive
COP(=O)(OC)O/C(C)=C/C(=O)N(C)C,,inactive

SMILES,AC50,outcome
COCc1cnc(C2=NC(C)(C(C)C)C(=O)N2)c(C(=O)O)c1 (stereo not given),,inactive
Nc1c(Cl)c(Cl)nc(C(=O)O)c1Cl,,inactive
O=C(Nc1ccccc1-c1ccc(Cl)cc1)c1cccnc1Cl,10.3 µM (active),
COc1ccc(-c2ccccc2)cc1NNC(=O)OC(C)C,,inactive
CCCC(=NOCC)C1=C(O)CC(CC(C)SCC)CC1=O (stereo not given),,inactive
CC(C)N1C(=O)c2ccccc2NS1(=O)=O,,inactive
CCOc1cc(C(C)(C)C)ccc1C1COC(c2c(F)cccc2F)=N1 (stereo not given),,inactive
O=c1n(Cl)c(=O)n(Cl)c(=O)n1Cl,,inactive
COc1cc(Cl)c(OC)cc1Cl,,inactive
CS(=O)(=O)c1ccc(C(=O)C2C(=O)CCCC2=O)c([N+](=O)[O-])c1,,inactive
CC(C)C1(C)N=C(c2ncccc2C(=O)O)NC1=O (stereo not given),,inactive
CCC(C)n1c(=O)[nH]c(C)c(Br)c1=O (stereo not given),,inactive
Cc1nc(N(C)C)nc(OC(=O)N(C)C)c1C,,inactive
CC1(C)C(C(=O)OC(C#N)c2cccc(Oc3ccccc3)c2)C1(C)C (stereo not given),,inactive
CCCCC(O)(Cn1cncn1)c1ccc(Cl)cc1Cl (stereo not given),,inactive
CC(C)(C)C(=O)C(Oc1ccc(Cl)cc1)n1cncn1 (stereo not given),50 µM (active),
CC1(C)C(C=C(Cl)Cl)C1C(=O)OC(C#N)c1cccc(Oc2ccccc2)c1 (stereo not given),,inactive
Cc1cc(C)nc(Nc2ccccc2)n1,6.27 µM (active),
CCOP(=O)(OCC)Oc1nc(Cl)c(Cl)cc1Cl,,inactive
CN=C=S,15.4 µM (active),
